VACV mCherry inh = inhibitors of vaccinia virus infection (mCherry reporter signal); 310,000 tested, 0.63% active; Vaccinia virus mCherry reporter infection, fluorescence; Potency, µM (top dose mostly 36.5 µM), without a hit: at the highest dose activity change, negative = inhibition, usual class: inhibitors; calls by dose curve; tested in A549 cells; also: potency is read from the fitted curve at half-maximal effect; nearly all actives have a fitted effect of over 35% in size
Sm TGR inh = blocks Schistosoma mansoni thioredoxin glutathione reductase; Q962Y6; purified TGR, DTNB reduction, TNB absorbance 405 nm; Potency, µM (top dose mostly 114 µM), for the others: at the top dose activity change, negative = inhibition, hits mostly inhibitors; 360,000 tested, 3% active; AID 485364; also: potency is read from the fitted curve at half-maximal effect; nearly all actives have a fitted effect of over 60% in size
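TGR 20 nM + NADPH 100 uM (dispensed conc.), cpd preinc 15 min RT; start with NADPH (500 uM addition) then DTNB (15 mM addition). Kinetic TNB absorbance, 405 nm filter. Four-parameter Hill fit across titration.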
HCV inhibitor = inhibitors of hepatitis C virus infection | Potency, µM (highest dose often 41.8 µM), inactives show at the highest dose activity change, negative = inhibition, actives largely listed as inhibitors | Huh7.5.1 HCVcc-Cre infection, luciferase reporter, 44 h | 340,000 tested, 3.4% active; also: potency is read from the fitted curve at half-maximal effect
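Compounds are dispensed onto cells plated 4 h earlier at 1,000 per well, with HCVcc-Cre virus (about 0.5 moi) added next. Following 44 h of culture, luminescent signal is measured for 15 sec after 15 min with substrate at room temperature.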
HCMV antiviral = blocks human cytomegalovirus replication; AID 1259415; 410,000 tested, 4.5% active; HFF cells, HCMV-luciferase reporter, 72 h; active compounds read low; activity change, negative = inhibition, % at 57.5 µM; in the data active = activity change below about -60%; inconclusive = no clear call, values can overlap the other calls; inactive = above about -39%
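Compounds were evaluated in HFFs infected with an HCMV luciferase reporter virus (MOI 1 PFU/cell). Luciferase in lysates collected 72 h post infection served as the replication measure.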
VACV Venus inh = inhibitors of vaccinia virus (Venus reporter); Vaccinia virus Venus reporter expression, fluorescence; Potency, µM (top dose mostly 36.5 µM), for inactives: at the top dose activity change, negative = inhibition, actives largely listed as inhibitors; 330,000 tested, 0.46% active; AID 720580; calls by dose curve; tested in A549 cells; also: potency is read from the fitted curve at half-maximal effect; nearly all actives have a fitted effect of over 30% in size
FMDV inh = foot and mouth disease virus antiviral activity. 410,000 tested, 1.2% active. Potency, µM (highest dose often 57.9 µM), without a hit: at the highest dose activity change, negative = inhibition, hits mostly inhibitors. FMDV antiviral cell-based qHTS. AID 1159524; calls by dose curve; tested in HEK293T cells; also: read-out not given here; potency is read from the fitted curve at half-maximal effect; nearly all actives have a fitted effect of over 45% in size
Active calls of the source: *; i = inactive; ? = inconclusive; nt = no result shown; [ ] = another dose, or the depositor's remark. The list is not random: actives were taken first. Their share in the collection is about 9.3%. Unless noted, calls follow the shape of the dose curve; as a rule, active = well fitted curve in the direction sought with a large enough effect; inconclusive = small, poorly fitted or top-dose-only effect, or another doubt; inactive = no such curve, though single readings can be large; an effect the other way counts as inactive or inconclusive. % is scaled to controls: 0 for no effect and ±100 for the full control effect.

SMILES	VACV mCherry inh	Sm TGR inh	HCV inhibitor	HCMV antiviral	VACV Venus inh	FMDV inh
Cc1cnc(C(=O)N2CCN(c3ccc(C(F)(F)F)cn3)CC2)cn1	-17%	-2%	3%	-12	-12%	-22%
COc1ccc(-n2c(CN3CCOCC3)nc3ccc([N+](=O)[O-])cc3c2=O)c(OC)c1	-19%	45µM*	-14%	51	1%	-7%
COc1ccc(OC)c(N2C(=O)CC(=O)NC2=O)c1	nt	1%	15%	?	nt	-16%
NS(=O)(=O)c1ccc(NC(=O)/C=C/c2cccc(Cl)c2)cc1	nt	nt	11µM*	-13	nt	-5%
Cc1cnc(C(=O)Nc2nnc(SCc3c(Cl)cccc3Cl)s2)cn1	-4%	1%	?	13	-17%	-13%
COc1cccc(CNC(=O)c2c(O)nc3ccccn3c2=O)c1	-2%	1%	nt	4	-5%	8%
CCN(Cc1ccc2c(c1)OCCO2)C(=O)CSc1nc(C)nc2sc(C)c(C)c12	nt	0%	?	-38	nt	32µM*
NC1(C(=O)O)CCCc2ccc(N(CCCl)CCCl)cc21 (stereo not given)	-17%	nt	?	-63*	3%	-3%
c1cn(CCCNc2ncnc3sc4c(c23)CCC4)cn1	nt	?	1%	?	-16%	0%
COc1cc(NC(=O)C(=O)N2CCN(C)CC2)c(OC)cc1Cl	0%	7%	4%	29	-10%	9%
CCOc1cc2c(cc1/C=C/c1noc(C)c1[N+](=O)[O-])OC(C)C2 (stereo not given)	-9%	-1%	?	-61*	1%	-10%
Cc1ccc(N2C(=O)NC(=O)/C(=C\c3ccoc3)C2=O)cc1	-15%	-10%	24%	15	53%	?
COc1cccc(Cl)c1NC(=O)N1CCN(c2cc(C)nc3ccccc23)CC1	-24%	11%	10µM*	-80*	?	?
Cc1ccc(NC(=O)C2CCCN(c3cnccn3)C2)c(C)c1 (stereo not given)	-2%	-7%	8%	-10	-10%	1%
NC(=O)C1CCCN(Cc2ccc3c(c2)CN(Cc2ccccc2)CCO3)C1 (stereo not given)	-5%	nt	nt	nt	1%	2%
CCCCn1c(=O)[nH]c(=O)c2c(C(=O)OCC)cc(-c3cccs3)nc21	-3%	2%	10µM*	-25	-3%	?
CCN1/C(=C/c2ccc3cc(C)ccc3[n+]2CC)Sc2cc(C)c(C)cc21	?	-13%	1.1µM*	-100*	i	?
COc1ccc(-c2nnc(SCc3ncc(-c4ccccc4)o3)o2)cc1	-24%	40µM*	2%	-15	-17%	-20%
CC(C)[C@H](NC(=O)Nc1cccc(Br)c1)C(=O)O	nt	4%	12%	-11	nt	-2%
O=C1CC(C(=O)O)S/C(=N\NC(=O)c2ccccc2)N1 (stereo not given)	nt	7%	7%	-82*	nt	4%
Cc1ccc(C)c(Cn2c(=O)cc(C)c3c(C)nn(-c4cccc(F)c4)c32)c1	-10%	0%	nt	2	-13%	-8%
O=C(CCl)N=c1sccn1Cc1ccccc1Cl	i	0%	0.56µM*	-91*	-17%	?
COc1cccc(C2Nc3c(F)cc(Br)cc3C3C=CCC32)c1OC (stereo not given)	-13%	12%	-8%	-20	-6%	-20%
Cc1nc2ccccc2c2oc(C(=O)NCCN3CCN(C)CC3)cc12	1%	0%	-1%	-70*	5%	0%
O=C(NCc1ccccc1Cl)C(=O)NCC(c1ccco1)S(=O)(=O)c1cccs1 (stereo not given)	-18%	32µM*	nt	5	-10%	0%
SMILES	VACV mCherry inh	Sm TGR inh	HCV inhibitor	HCMV antiviral	VACV Venus inh	FMDV inh
O=C(CSc1cn(CCNC(=O)c2ccccc2)c2ccccc12)NCc1ccco1	-6%	-25%	-22%	36	-9%	-23%
Clc1ccc(/C=C/c2ncc[nH]2)c(Cl)c1	nt	1%	-7%	110	nt	54%
CCOC(=O)c1c(C)oc2c1c(C(c1cccnc1)N1CCOCC1)c(O)c1ccccc12 (stereo not given)	-11%[1.46 µM]	1.3µM*	?	221	-26%	?
COc1ccc(NC(=S)NC2CCCCC2)cn1	-3%	-14%	11%	-87*	0%	68%
COc1cc(/C=C2\C(=O)NC(=O)N(c3ccccc3)C2=O)cc(OC)c1O	nt	87%	1%	-27	nt	2%
COc1ccc(C(=O)C2CCCN(C(=O)c3noc4c3CCCC4)C2)cc1F (stereo not given)	-14%	6%	-7%	53	-10%	-13%
COC(=O)CCc1c(C)c(C#N)c2nc3ccccc3n2c1N1CCCC1	-5%	-14%	2%	27	-6%	-9%
CN(NC(N)=O)c1ncc(C(F)(F)F)cc1Cl	nt	-3%	17%	-2	nt	1%
CCOc1cc(CN2CCC(n3nccc3NC(=O)C3CC3)CC2)ccc1O	nt	40µM*	9%	0	nt	11%
COc1cccc(-n2c(CN3CCN(c4ccccn4)CC3)nc3ccc([N+](=O)[O-])cc3c2=O)c1	nt	-33%	8%	21	nt	-19%
COc1cc(NC(=O)CCNS(=O)(=O)c2ccc3c(c2)CCC(=O)N3)cc(OC)c1	-8%	-29%	43%	-26	-1%	12%
COc1ccc(-c2nc(NC(=O)C3CC(=O)N(Cc4ccco4)C3)sc2C)cc1 (stereo not given)	nt	-5%	?	-16	nt	?
Cc1onc(C(=O)N2CCN(Cc3ccccc3)CC2)c1[N+](=O)[O-]	-6%	-12%	4%[8.37 µM]	-1	-1%	-25%
OC(CSc1ccccc1)CN1CCN(c2ccccc2)CC1 (stereo not given)	-20%	nt	21%	-102*	-12%	-10%
O=C(NCc1cccs1)C(=O)NCC(c1ccco1)N1CCN(c2ccc(F)cc2)CC1 (stereo not given)	?	1%	22µM*	-32	-11%	?
COCCNC(=O)/C=C/c1c(Cl)cccc1Cl	-1%	-13%	-21%	?	-16%	-2%
CC(C)NC(=O)c1csc(C(O)c2cccc(N(C)C)c2)n1 (stereo not given)	nt	nt	nt	-75*	nt	nt
CCOC(=O)c1cnc(-c2ccccc2)nc1C(F)(F)F	5%	0%	27%	-20	1%	50%
COCc1nnc(NC(=O)C2CC(=O)N(c3ccc(C)c(Cl)c3)C2)s1 (stereo not given)	-13%	-4%	33%	1	8%	10%
CC(NC(=O)C1CCC(C(C)(C)C)CC1)C(c1ccccc1)N1CCOCC1 (stereo not given)	-11%	-11%	19%	?	-17%	-15%
COc1ccc(C2C(C(=O)N3CCOCC3)CCC(=O)N2c2ccc(OC)cc2)cc1 (stereo not given)	-22%	-1%	0%	8	-13%	7%
